Reference: PubChem BioAssay AID485314 (National Center for Advancing Translational Sciences (NCATS), 2010)
About 4,500 (1.3%) of roughly 340,000 compounds were called active. Inconclusive results (about 5%) are left out. The sample holds actives, similar compounds and a random draw of the others, so the mix is not that of the screen. Calls come from the whole dose curve; as a rule, active = well fitted inhibition curve with a large enough effect; inconclusive = small, poorly fitted or top-dose-only effect, or another doubt; inactive = no such curve, though single readings can be large or run the other way.

What follows are molecules tested against DNA polymerase beta (Homo sapiens) (UniProt P06746) (assay: qHTS Assay for Inhibitors of DNA Polymerase Beta). Details: Pol beta primer extension/strand displacement, fluorescence kinetic; series mostly up to 114 µM; activity change, negative = inhibition: at the top concentration.
Summary of the method: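 Enzyme-only controls used 10 nM Pol beta; buffer lacking enzyme served as negative control. Compound preincubated 15 min, then 50 nM substrate added; 0 and 10 min reads at room temperature.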
% is set by controls: 0 for no effect and ±100 for the full control effect; potency is the fitted concentration of half-maximal effect.

Activity change, negative = inhibition, inactive:
O=C(NCCc1csc(-c2ccc(C(F)(F)F)cc2)n1)C(=O)Nc1ccc(F)c(Cl)c1 9.52%
COc1ccc(C(=O)NCC(c2ccc(N(C)C)cc2)N2CCc3ccccc32)c(OC)c1 (centres undefined) 32%
CCOC(=O)c1c(NC(=O)COc2cc(C)ccc2C(C)C)sc(C)c1C 0.757%
O=C(O)c1ccc(Nc2nc(-c3ccccc3)c3cc(Br)ccc3n2)cc1 29.2%
CCc1ccc(NC(=O)c2cc(S(=O)(=O)NC3CCCCCC3)ccc2F)cc1 1.54%
COc1ccccc1OCC(=O)Nc1nnc2n1CCS2 -20.4%
CC(=O)Nc1cc(C(=O)NCc2ccc(F)cc2Cl)ccc1Sc1ccc(Cl)cc1 -16.2%
CCOC(=O)c1c(NC(=S)NC(=O)/C=C/c2cccs2)sc(C)c1C 1.96% [at 57.1 µM]
COCCCNc1nc2c(-c3cccc(C(F)(F)F)c3)nnn2c2ccccc12 -25.9%
COc1ccc(-c2nc(SCC(=O)N3CCCCC3C)n[nH]2)cc1 (centres undefined) 3.44%
CCOc1ccc2[nH]c(C(=O)N/N=C/c3cccc(OC)c3OC)cc2c1 -0.753%
Cc1cccc2c1-c1sc(C(=O)Nc3ccc(F)cc3F)cc1CO2 -1.64%
Cc1c(Cl)cccc1NC(=O)N1CCN(C(=O)c2nsc3ccccc23)CC1 -0.591%
Cc1ccc(-c2nn(CCC(=O)Nc3ccc(OC(F)(F)F)cc3)c(=O)c3ccccc23)cc1 21.3%
CCCCn1c(CNC(=O)C23CC4CC(CC(C4)C2)C3)nnc1SCC(=O)Nc1ccc(C)cc1 -23.9%
COc1ccc(N2CCN(Cc3nc4c(c(=O)[nH]c(=O)n4C)n3Cc3ccc(Cl)cc3)CC2)cc1 -17.7%
CCOC(=O)c1c(C)oc2nc(C)nc(N3CCN(c4ccc(OC)cc4)CC3)c12 -15.6%
COc1ccc(Cn2ccnc2SCC(=O)Nc2ccc3c(c2)OCO3)cc1 0.783%
Cc1ccc(CN2CCC(CNC(=O)c3cnn(-c4ccccc4Cl)c3C3CCN(C(=O)OC(C)(C)C)CC3)CC2)cc1 3.23%
CC1CN(C(=O)N2CCC(C(=O)NCc3cccs3)CC2)c2ccccc2O1 (centres undefined) -7.1%
CN(Cc1ccccc1)S(=O)(=O)c1ccc(F)c(C(=O)Nc2cccc(Cl)c2Cl)c1 3.34%
Cc1ccc(C2c3[nH]c4ccccc4c3CCN2C(=O)c2cccc(C)c2)cc1 (centres undefined) 3.32%
Fc1ccc(C(Nc2ccc(Cl)c(C(F)(F)F)c2)c2nnc(-c3ccccc3)o2)cc1 (centres undefined) 19.5%
O=C(NCc1ccc2c(c1)CCN2C(=O)c1ccccc1)Nc1cc(F)ccc1F -19%
COc1ccc(CC(=O)Nc2nnc3n2CCS3)cc1OC 4.66%
Cc1c(C(=O)N2CCCC2)oc2c1-c1nn(CC(=O)NCc3ccc(OC(C)C)cc3)cc1CC2 2.91%
COc1ccc(OC)c(CNC(=O)CN2C(=O)CCn3nc(-c4cn(C)c5ccccc45)cc32)c1 -1.15%
O=C(NCCSc1ccccc1)c1ccco1 6.21%
COc1ccc(NC(=O)COCc2cc(-c3ccco3)on2)cc1 40.1%
Cc1ccc(OCC(=O)Nc2ccc(Cl)c(-c3nc4ccccc4[nH]3)c2)cc1C 7.96%
Nc1ccc(-c2sc(N)nc2-c2ccccc2)cc1 23.9%
Cc1c(Cl)cccc1NC(=O)C(=O)NCCc1csc2nc(-c3ccccc3F)nn12 12.1%
Cc1ccc(C)c(Oc2c(C(F)(F)F)oc3c(CN4CCN(C)CC4)c(O)ccc3c2=O)c1 -17.9%
COc1ccccc1N1CC(C(=O)Nc2nnc(SCC(=O)NC(C)C)s2)CC1=O (centres undefined) 21.8%
Cc1ccc(CCNC(=O)c2nnc(Cc3cccc(F)c3)o2)cc1 1.44%
O=C(Cc1c(F)cccc1Cl)Nc1ccc(-n2cnnn2)cc1 0.175%
O=C(CN1CCSc2ccccc21)N1CCN(c2ccccc2)CC1 2.05%
Cc1cccc(Cn2c(CN3CCC(C(=O)NCc4ccccc4Cl)CC3)cc3ccccc32)c1 -1.55%
CCc1ccc(NC(=O)N2CCN(C(=O)c3nsc4ccccc34)CC2)cc1 40.9%
COc1ccc(C(=O)/C=C/c2ccc(OC3CSC3)cc2)cc1 -23.2%
Cc1nc2c(-c3ccc(F)cc3)c(C)nn2c(C)c1CCC(=O)NCc1ccco1 36%
CCc1ccccc1N1CC(c2nc3ccccc3n2CCCCOc2ccccc2)CC1=O (centres undefined) 12%
CCC1C/C(=C/c2cccs2)C(=O)/C(=C/c2cccs2)C1 (centres undefined) -21.1%
CCN(CC)C(=O)CSc1nc2ccsc2c(=O)n1Cc1ccccc1Cl -18.1%
Cc1ccc(NNC(=O)C2CCC2)cc1C -17.5%
COc1ccc(-n2nc(C(=O)NCCc3ccc(Cl)cc3)c3c4ccccc4n(C)c3c2=O)cc1Cl 10.3%
CCCCNC(=O)c1c[nH]c2ccc(S(=O)(=O)Nc3ccc(OCC)cc3)cc2c1=O -18.1%
COC(=O)CCCC1=CC2=CC(=O)C(C)(OC(=O)c3cccs3)C(=O)C2=CN1CC(C)C (centres undefined) 23.9%
O=C(Nc1ccc(Oc2ccccc2)cc1)C1CCN(S(=O)(=O)c2ccc(Cl)cc2)CC1 0.848%
COc1ccc2oc(C(=O)NCC(Cc3ccccc3)N(C)C)c(C)c2c1 (centres undefined) 22.1%
COc1ccc(/C=C2/SC(=O)N(CCCCCC(=O)Nc3ccccc3C(=O)O)C2=S)cc1 24.4%
O=C(CCCN1C(=O)/C(=C/c2cccs2)SC1=S)Nc1ccc(O)cc1 9.43%

Potency, active:
COc1ccccc1N1CC(C(=O)Nc2ccc(S(=O)(=O)N3CCOCC3)cc2)CC1=O (centres undefined) 79.4 µM
Cc1cc(C(=O)OCC(=O)NCc2ccco2)c(C)n1-c1ccccc1 22.4 µM
C#Cc1ccc([C@@H]2C=C(C(=O)O)O[C@H](OCCCCO)C2)cc1 28.2 µM
O=c1/c(=C/c2ccc(CNS(=O)(=O)c3ccccc3)o2)sc2n1CCN=2 50.1 µM
CCc1ccc(NC(=O)C2CCCN2S(=O)(=O)c2ccc3nc(-c4ccccc4)[nH]c3c2)cc1 (centres undefined) 12.6 µM
COC(=O)c1ccc(COc2ccc(/C=C/C(=O)c3ccc(OC)c(CSCC(=O)O)c3)cc2OC)cc1 31.6 µM
O=c1[nH]c2ccccc2n2c(-c3ccccc3)nnc12 39.8 µM
O=C(CSc1ccc(-c2ccco2)nn1)NCc1ccc2c(c1)OCO2 15.8 µM
COC(=O)COc1ccc2c(c1C)O/C(=C\c1ccco1)C2=O 50.1 µM
CCOc1ccccc1/C=c1\sc2nc(-c3ccco3)nn2c1=O 11.2 µM
COc1ccc(NC(=O)CSc2nc(NS(=O)(=O)c3ccc(C)cc3)cc(=O)[nH]2)cc1 17.8 µM
O=C(CC1N=C2c3ccccc3N=C(SCc3ccccc3Cl)N2C1=O)NCc1ccco1 (centres undefined) 12.6 µM
